# Compounds with a hit are over-represented: about 4.1% of the library has one in this group of screens.
# Shn3 3UTR inh: Schnurri-3 reporter inhibition in Clone20 osteoblasts | Clone20 osteoblast Shn3 3'UTR firefly luciferase, 24 h | inhibition, % at 12.5 µM | actives 0.52% (n = 360,000);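 active = mean inhibition of at least 75% with every replicate also reaching 75%; inconclusive = mean inhibition at least 75% but some replicate below; inactive = mean inhibition below 75%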;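 note: 0% = median of neutral control wells and 100% = pilot-screen positive control compound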
# TROY NFkB inh: TROY signaling inhibition | inhibition, % at 10 µM | actives 0.98% (n = 360,000) | AID 1347056 | Q293 LMP1-TROYcd NF-kB luciferase reporter, 4 h;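 active = compounds whose plate-normalised and pattern-corrected inhibition of the luciferase reporter signal at the single screening dose is 50% or more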
# TRPM1 prom inh: MITF TRPM1 promoter inhibition in SK-MEL-5 cells | SK-MEL-5 TRPM1 promoter luciferase, 24 h | inhibition, % at 12.5 µM | actives 0.83% (n = 330,000);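 active = mean inhibition across replicates of 60% or more, whatever share of single replicates reaches that level; inconclusive = some that reach 60%, reason not given; inactive = mean inhibition across replicates below 60%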
# Peg3 promoter: reduces Peg3 promoter-driven luciferase expression in HeLa. HeLa PEG-Prom luciferase reporter, luminescence, overnight. inhibition, % at 20 µM. actives 1.7% (n = 360,000);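 active = inhibition of at least 50% at 20 µM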
# EBV LMP1 NFkB: inhibitors of Epstein-Barr LMP1-induced NF-kappaB reporter. inhibition, % at 12.5 µM. actives 0.69% (n = 350,000). LMP1-induced NF-kappaB luciferase reporter cells, luminescence; in the data active = inhibition above about 41%; inconclusive = no clear call, values can overlap the other calls;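 note: 0% = neutral control wells and 100% = reference inhibitor control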
# TWEAK-Fn14 inh: blocks TWEAK-Fn14 interaction in a reporter cell assay. TWEAK-stimulated Fn14 reporter cells, luciferase luminescence, 8 h. inhibition, % at 10 µM. actives 2% (n = 360,000). AID 1159606; in the data active = inhibition above about 50%
# * marks the source's active call; other numbers are inactive results; ? = inconclusive; . = no result given.
SMILES,Shn3 3UTR inh,TROY NFkB inh,TRPM1 prom inh,Peg3 promoter,EBV LMP1 NFkB,TWEAK-Fn14 inh
CCOC(=O)/C(=C\c1ccc(OC(F)F)cc1)C1=Nn2c(nnc2-c2ccc(Cl)cc2)SC1,94.6*,89.5*,98.9*,102.6*,-9.6,104.7*
CCN1C(=O)S/C(=C/c2ccc(Sc3nc4ccccc4[nH]3)o2)C1=O,53.9,31.7,6.2,-33.6,23.5,79.2*
CC(=O)Nc1ccc(S(=O)(=O)/N=C2\C(=O)c3ccccc3C([O-])=C2n2cc[n+](-c3ccccn3)c2)cc1,.,6.0,48.5,-1.9,38.8,12.2
Cc1ccc2[nH]c(CNC(=O)C3CCCCC3)cc2c1,2.2,53.5*,20.3,-13.7,-8.2,72.0*
O=C(COc1cccnc1[N+](=O)[O-])c1ccc(Cl)s1,0.7,-10.4,1.8,-15.9,-2.4,-8.4
COc1ccc(OC)c(NC(=O)COC(=O)COc2ccc(Nc3ccccc3)cc2)c1,4.8,10.3,-3.3,2.1,69.6*,33.0
COc1ccc([C@@H]2[C@@H]3C(=O)N(C(C)(C)C)C(=O)[C@@H]3[C@]3(CC(C)C)C(=O)N(c4cccc(Br)c4)C(=O)N23)cc1,-2.8,-6.9,0.0,8.8,-1.4,-3.2
CCc1ccc(S(=O)(=O)N(C(=O)c2ccncc2)c2ccc(OC(=O)c3ccncc3)cc2)cc1,22.5,53.9*,-7.6,23.7,6.4,45.9
CCOc1ccc(Cc2c(C)[nH]c3ccc(C(=O)O)cc3c2=S)cc1,-5.9,-5.0,-9.6,-8.8,-28.9,0.1
Cc1ccc2cc(CN(CCCO)S(=O)(=O)c3cccc4nsnc34)c(=O)[nH]c2c1,3.7,4.8,3.3,18.2,-9.1,6.2
C=CC[C@@H](CC(=O)N(CCO)Cc1ccccc1)C(=O)N[C@@H](COC(=O)[C@@H](CC=C)Cc1ccc(F)cc1)Cc1ccccc1,22.4,41.5,2.0,32.8,0.0,57.5*
N#Cc1cccc2c1-c1ccccc1/C2=N/NC(N)=S,2.9,0.9,14.7,40.3,3.6,-63.9
O=C(Nc1ncc(Br)s1)C(Cc1ccccc1)n1cccc1 (configuration not stated),-15.3,12.4,-18.2,31.4,90.8*,4.4
O=C(N/N=C(\c1ccccc1)c1cccnc1)c1cccc(F)c1,94.7*,-50.6,90.0*,52.6*,46.2*,-0.2
Cc1ccc2ncnc(Nc3ccccc3)c2c1,-15.8,2.1,22.5,-5.8,0.6,11.1
CC(c1nnc(SCC(=O)c2c(N)n(C3CC3)c(=O)[nH]c2=O)n1-c1ccc(F)cc1)N(C)C (configuration not stated),-16.7,4.0,1.4,5.4,-2.7,18.0
O=[N+]([O-])c1cccc(-c2nn(-c3ccccc3)cc2CO)c1,9.7,-18.3,-20.7,-35.6,-2.9,-2.5
CC(C)CCNC(=O)C1(O)c2ccccc2NC(=O)N1c1ccc(Cl)cc1 (configuration not stated),-16.8,-29.9,-14.5,-65.6,-13.0,5.3
CN(C)c1ccc(/C=N/N=C/c2ccccc2O)cc1,6.5,47.6,0.7,-214.9,-39.5,59.0*
Cn1c(=O)c2c(=O)cc(N)[nH]c2n(C)c1=O,-31.0,-2.6,12.0,0.1,0.7,6.5
CC1CC(C)C(=NNC(N)=O)C(C(O)CC2CCC(=O)NC2=O)C1 (configuration not stated),11.1,23.7,12.9,37.4,24.8,-8.0
COc1ccccc1N1CCN(c2ccc(-c3ccccc3)nn2)CC1,-3.1,65.7*,40.1,8.5,69.6*,70.8*
CC(=O)c1c(O)cc2c3c1OC(C)(C)C1CCC(C)(CC31)O2 (configuration not stated),35.9,34.4,.,43.9,10.1,78.9*
CC(=O)NC12CC3CC(C1)CC(C(=O)OCC(=O)c1cc(C)n(C)c1C)(C3)C2,-15.0,-20.2,-26.5,-204.7,14.1,0.5
COc1ccc(S(=O)(=O)N2CCOC23CCN(C(=O)c2c(F)cccc2Cl)CC3)cc1,0.1,-37.5,-4.2,10.0,-5.7,-17.4
SMILES,Shn3 3UTR inh,TROY NFkB inh,TRPM1 prom inh,Peg3 promoter,EBV LMP1 NFkB,TWEAK-Fn14 inh
CCCc1cc(=O)oc2cc(C)cc(OCC(=O)Nc3ccccn3)c12,-5.1,-10.3,-10.3,14.5,-15.9,1.7
O=C(Nc1cc(Cl)ccc1Oc1ccccc1)c1cnccn1,-16.8,.,0.9,6.1,8.2,87.6*
C=CC[C@H](CC(=O)N(CCO)Cc1ccccc1)C(=O)N[C@H](COC(=O)[C@@H](CC=C)Cc1ccc(F)cc1)Cc1c[nH]c2ccccc12,7.0,40.1,2.7,61.5*,2.8,60.2*
CCN1C(=O)CCN(C2CCCC2)c2nc(Nc3ccc(C(=O)NC4CCN(C)CC4)cc3OC)ncc21,-10.1,-15.4,76.1*,66.0*,-2.3,8.3
CN(C)S(=O)(=O)c1ccc(C(=O)/C=C/c2cccnc2)cc1,63.3,8.1,-3.8,100.5*,2.4,4.5
CCN(CC)c1nc(Nc2ccccc2)nc(Oc2ccc(C(=O)OC)cc2)n1,32.0,22.5,7.2,30.2,6.2,26.7
COc1ccccc1C(=O)NC(=S)Nc1ccc(N2CCOCC2)c(Cl)c1,-1.4,52.0*,-12.3,-36.8,5.5,-9.3
O=C(NC(=S)NNC(=O)c1cnccn1)c1ccc(F)cc1,66.0,-19.8,-2.5,23.3,16.0,0.5
COC(=O)c1ccc(C(=O)NC(=S)Nc2nc3c(s2)CC(C)CC3)cc1 (configuration not stated),-19.5,93.1*,-21.0,-54.5,0.5,109.4*
O=C(CCNS(=O)(=O)c1ccccc1Cl)OCc1nnc(-c2ccccc2Cl)o1,-8.6,-1.1,-14.6,5.8,3.8,-6.2
COc1ccc(OC)c(C(=O)/C=C/c2cccnc2)c1,-19.0,-16.3,2.3,75.5*,12.7,27.4
Nc1ncnc(Sc2ccccc2)c1[N+](=O)[O-],9.3,22.4,-6.1,20.8,24.3,56.7*
CCn1cnc2cc(NCc3nc4ccccc4n3C)ccc21,-36.9,69.2*,-34.7,-90.3,-3.7,85.8*
COc1ccc(N(C(=O)c2cccnc2)S(=O)(=O)c2ccc3c4c(cccc24)C(=O)N3C)cc1,30.8,47.1,-3.1,26.9,0.0,64.2*
Nc1nc(Cl)nc2ccc(Br)cc12,-23.8,70.8*,7.0,-151.3,11.2,74.6*
O=C(N/N=C/c1c(O)ccc2ccccc12)C(=O)N1CCCC1,81.8*,21.7,.,30.0,23.7,7.5
CC(=O)Nc1ccc(OCC(O)CNC(C)C)cc1 (configuration not stated),-14.9,-3.6,10.3,0.4,50.8*,8.5
CCOC(=O)c1sc2nc(NC(=O)C3CC3)sc2c1C,-62.7,-51.2,.,-99.7,-31.7,-44.0
CCC1(OC(=O)CN(C)C)C(=O)OCc2c1cc1n(c2=O)Cc2cc3c(N)cccc3nc2-1 (configuration not stated),-6.4,-9.0,66.7*,38.9,76.2*,-31.2
